According to PubChem BioAssay AID2315 (National Center for Advancing Translational Sciences (NCATS), 2010):
Among all 290,000 compounds or so, about 27,000 (9.3%) were called active. No stated cut-off is given here; in the data, active means inhibition mostly above about 28% (no sharp cut-off); inactive means mostly below about 43%. This excerpt belongs to a sample that is enriched for actives.

assay: A qHTS for Small Molecule Inhibitors of Shiga Toxin; conditions: Vero cells, Shiga toxin protein synthesis inhibition reporter; at 38.7 µM, stronger effect = higher value; further: 0% is about no effect

Compound	inhibition
COc1ccc(C23NCCN2C(=O)c2ccccc23)cc1 (stereo not given)	-8.39% (inactive)
CC(=O)N1CCCc2cc(S(=O)(=O)N3CCCC(C(=O)N4CCN(c5cccc(Cl)c5)CC4)C3)ccc21 (stereo not given)	-12.3% (inactive)
COc1ccc(OCC(=O)NCCS(=O)(=O)N2CCN(c3ccc(F)cc3)CC2)cc1	-4.29% (inactive)
Cc1cccc(NC(=O)Nc2ccc(OCc3ccccc3)cc2)n1	-8.92% (inactive)
Cc1c(C(N)=O)sc2ncn(CCOc3ccccc3)c(=O)c12	59.8% (inactive)
CCCCNC(=O)N(O)C1N(/N=C/c2ccc(N(C)C)cc2)C(=S)SC1(C)C (stereo not given)	-5.76% (inactive)
CC(=O)Nc1cc2ccc(OC(C)=O)cc2oc1=O	-11.8% (inactive)
COc1cccc(C(=O)N/N=C(\C)c2cccc(NC(=O)c3ccc(F)cc3)c2)c1OC	77.4% (active)
CCn1c(=N)c(C(=O)NCCCOC)cc2c(=O)n3cccc(C)c3nc21	-7.15% (inactive)
COc1cccc(NC(=S)N(Cc2ccc(C)cc2)Cc2ccccn2)c1	-9.99% (inactive)
Cc1ccccc1N(C(=O)CNC(=O)c1cccs1)C(C(=O)NC1CCCC1)c1ccncc1 (stereo not given)	10.5% (inactive)
Cc1ccccc1OCC(=O)NNC(=O)c1cc(S(=O)(=O)N(C)C)ccc1N1CCCC1	-3.25% (inactive)
CCOc1c(OC)cccc1C(=O)NCC1(c2ccccc2)CCCC1	-6.29% (inactive)
O=C(Nc1nc(-c2ccncc2)cs1)C1COc2ccccc2O1 (stereo not given)	-4.34% (inactive)
Cc1ccc(C(=O)CSc2nc3ccccc3c(=O)n2N)o1	77.2% (inactive)
Cc1[nH]c(C)c(S(=O)(=O)N2CCC(C)CC2)c1C(=O)N1CCCC1	-4.27% (inactive)
COc1ccc(Nc2ncnc3ccc(Br)cc23)c(OC)c1	57.7% (active)
CC(=O)NC(CC(=O)Nc1nc(-c2ccccc2)c(C(C)=O)s1)c1ccccc1 (stereo not given)	-5.9% (inactive)
Cc1ccc(C(=O)NC2CC(C)(C)NC(C)(C)C2)c(C)c1	-6.82% (inactive)
O=C(NCCOc1ccccc1)c1ccccc1	42.2% (inactive)
Cc1nc2sc3c(c2c(=O)n1NC(=O)CCl)CCCC3	-6.21% (inactive)
CCc1ccc(CNC(=O)C2CC(=O)N(CCc3ccc(C)cc3)C2)cc1 (stereo not given)	-9.66% (inactive)

Compound	inhibition
COCCNc1ccc(-c2n[nH]c(=O)c3ccccc23)cc1[N+](=O)[O-]	-2.3% (inactive)
CC1(C)Cc2c(sc(NC(=O)C(=O)N3CCOCC3)c2C#N)CO1	-10.6% (inactive)
Cc1cc(C(=O)NC2CCCc3c2cnn3-c2cccc(C)c2C)c(C)o1 (stereo not given)	3.44% (inactive)
N/C(=N\OC(=O)CCc1ccccc1)c1ccc(Cl)cc1	61% (active)
O=C1OC(/C=C/c2ccccc2)=NC/1=C/c1ccco1	-7.2% (inactive)
Cc1cc(C)nc(Nc2n[nH]c(-c3ccccc3N)n2)n1	55% (active)
CC[C@]1(c2ccccc2OC)C(=O)N(C(=O)OC)N1C(=O)OC	35.6% (active)
O=C1CCN(Cc2ccc([N+](=O)[O-])cc2)CCN1[C@H](CO)Cc1ccccc1	-0.762% (inactive)
Cc1ccc(S(=O)(=O)NCC(=O)N2CCN(c3ccccn3)CC2)cc1	-5.02% (inactive)
C=CCSc1nnc(NC(=O)c2ccc(NC(C)=O)cc2)s1	26.6% (inactive)
COc1ccc(/C(C)=N/NC(=O)c2ccc3nc[nH]c3c2)cc1	-11.9% (inactive)
COc1ccccc1CN1CCN(C(c2ccccc2)c2ccccc2)CC1	-13% (inactive)
COc1ccc2c(Cl)c(-c3nnco3)sc2c1	-0.739% (inactive)
COc1cc(/C=N/NC(=O)c2cc(C)n(-c3ccc(F)cc3)c2C)cc(OC)c1O	43.1% (active)
C(=N\n1cnnc1)/c1cccnc1	2.15% (inactive)
O=C(Nc1ccccc1)c1ccc2c(c1)OCO2	58.7% (active)
O=C(OCc1nc2ccccc2[nH]1)C1CCCCC1	29.7% (active)
Cn1c(=O)n(C)c2cc(S(=O)(=O)Nc3ccc(F)cc3)ccc21	0.488% (inactive)
Cc1c(NC(=O)CSCc2ccccc2)cccc1C(=O)O	31.3% (inactive)
CC(C)(C)NC(=O)NCc1ccco1	12.4% (inactive)
CCC(C)N1CC(=O)N2Cc3[nH]c4ccccc4c3C[C@H]2C1=O (stereo not given in full)	-5.65% (inactive)
COc1ccc(C2CC(=O)NC(=O)C2)cc1	1.04% (inactive)

Compound	inhibition
CN1C(=O)/C(=C\c2cc(Br)cs2)c2ccccc21	76.4% (active)
Cc1sc2ncn(CC(=O)NCCCC(=O)N(C)Cc3ccccc3)c(=O)c2c1C	-9.55% (inactive)
Cc1cc(S(=O)(=O)NC2CCCC2)ccc1-n1cnnn1	-8.85% (inactive)
O=C(NNC(=O)c1csc(-c2cccnc2)n1)Nc1ccc(Cl)cc1	4.07% (inactive)
CCn1cc(CCC(=O)NCc2ccc(F)cc2)c2ccccc21	-4.61% (inactive)
CC(Sc1nnnn1C1CCCCC1)C(=O)O (stereo not given)	3.3% (inactive)
COCC1CCN(C(=O)CCc2nnc(C3(c4ccc(Cl)cc4)CCC3)o2)C1 (stereo not given)	59.4% (active)
CC(CCc1ccc(O)cc1)NCc1ccc(Cl)cc1Cl (stereo not given)	-4.82% (inactive)
COC(=O)c1cccc(N2C(=O)C3C4C=CC(CC4)C3C2=O)c1 (stereo not given)	0.962% (inactive)
O=C(CCC1CCCN(C(=O)Cc2ccc(F)cc2)C1)N1CCN(c2ccccn2)CC1 (stereo not given)	-2.14% (inactive)
Cc1ccc(N2CCN(c3ccc(C)cc3)C2c2ccccn2)cc1	57.4% (active)
Nc1nnnn1/N=C/c1cc([N+](=O)[O-])ccc1O	19.7% (inactive)
COc1ccc(OC)c(NC(=O)c2ccc3c(c2)C(=O)N(c2ccc(OC(C)=O)cc2)C3=O)c1	-4.38% (inactive)
O=C(O)/C=C/C(=O)Nc1ccc(F)cc1F	-11.9% (inactive)
O=C(O)c1ccc(NC(=O)c2ccc(COc3ccc(Cl)cc3)o2)cc1	-8.9% (inactive)
NS(=O)(=O)c1ccc(CCNc2nc(C(F)(F)F)nc3ccccc23)cc1	-9.53% (inactive)
O=C(N/N=C/c1coc2ccccc2c1=O)c1cc2ccccc2o1	-15.3% (inactive)
O=C(NNC(=O)c1ccco1)Nc1ccccc1	8.84% (inactive)
CNS(=O)(=O)c1cccc(C(=O)NCC2CCCCC2)c1	10.6% (inactive)
O=C(c1ccc(F)cc1)n1cc(C(=S)N2CCOCC2)c2ccccc21	-2.34% (inactive)
Cc1ccc(SCC(CC(C)C)N2CCN(CCc3ccccc3)CCC2=O)cc1 (stereo not given)	64.5% (active)
